Test results published in PubChem BioAssay (NCI).
This is part of a sample that, as a whole, favours compounds with a hit. Of some 79,000 tested, about 15% had one in any assay. Activity calls are given as the source filed them. No stated cut-off is given here; in the data, active means growth inhibition above about 70%; inactive means the rest.

Tests used:
[1] = NCI Yeast Anticancer Drug Screen. Data for the rad50 strain (AID 155);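 further: 0% = growth of vehicle-only cultures of the same strain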; conditions: S. cerevisiae rad50 strain growth inhibition, hits give high values
Summary of the method: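 A DNA repair-deficient yeast mutant serves as the test organism; compound-induced growth inhibition is calculated against vehicle-treated cells.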

[2] = NCI Yeast Anticancer Drug Screen. Data for the mec2-1 strain (AID 157); conditions: S. cerevisiae mec2-1 strain, hits give high values
Summary of the method: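 Cells of the genetically defined mec2-1 yeast strain are incubated with test compound. Inhibition of growth is calculated against vehicle-treated controls.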

[3] = NCI Yeast Anticancer Drug Screen. Data for the sgs1 mgt1 strain (AID 161);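 further: 0% = growth of cultures given vehicle only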; conditions: S. cerevisiae sgs1 mgt1 strain, hits give high values
Summary of the method: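 Test agents were incubated with a DNA-repair-mutant yeast strain. Growth was then read and compared against vehicle-treated controls.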

[4] = NCI Yeast Anticancer Drug Screen. Data for the cln2 rad14 strain (AID 165);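 further: 0% = growth equal to vehicle treated cultures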; conditions: S. cerevisiae cln2 rad14 strain, hits give high values
Summary of the method: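 The screen exposed genetically defined yeast (cln2 rad14) to test compounds and scored growth inhibition relative to vehicle-treated controls.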

[5] = NCI Yeast Anticancer Drug Screen. Data for the bub3 strain (AID 167); conditions: S. cerevisiae bub3 mutant strain, hits give high values
Summary of the method: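 Inhibition values come from growth of compound-treated mutant yeast normalised to vehicle-treated controls.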

[6] = NCI Yeast Anticancer Drug Screen. Data for the mlh1 rad18 strain (AID 175); conditions: S. cerevisiae mlh1 rad18 strain growth inhibition, hits give high values
Summary of the method: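 Compound-treated yeast growth, normalised to vehicle controls. Strain bears defined DNA repair mutations.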

[7] = at 5.0 µM (retest, dose inferred, filed as 0.5)
[8] = at 50.0 µM (retest, dose inferred, filed as 5.0)

SMILES	growth inhibition [1, 7]	growth inhibition [1, 8]	growth inhibition ([1]; at 50.0 µM)	growth inhibition [2, 7]	growth inhibition [2, 8]	growth inhibition ([2]; at 50.0 µM)	growth inhibition [3, 7]	growth inhibition [3, 8]	growth inhibition ([3]; at 50.0 µM)	growth inhibition [4, 7]	growth inhibition [4, 8]	growth inhibition ([4]; at 50.0 µM)	growth inhibition [5, 7]	growth inhibition [5, 8]	growth inhibition ([5]; at 50.0 µM)	growth inhibition [6, 7]	growth inhibition [6, 8]	growth inhibition ([6]; at 50.0 µM)
Clc1ccc2nc3ccccc3nc2c1	-31% (inactive)	96% (active)	94.7% (active)	26% (inactive)	67% (inactive)	86.8% (active)	-5% (inactive)	81% (active)	79.6% (active)	-9% (inactive)	79% (active)	80.7% (active)	21% (inactive)	78% (active)	92.3% (active)	-4% (inactive)	94% (active)	93.8% (active)
CCn1c2ccccc2c2ccc(C3C(C(=O)OC)=C(C)NC(C)=C3C(=O)OC)cc21	-3% (inactive)	8% (inactive)	79.4% (active)	-14% (inactive)	14% (inactive)	76% (active)	-2% (inactive)	9% (inactive)	80.8% (active)	-14% (inactive)	26% (inactive)	83.2% (active)	-6% (inactive)	15% (inactive)	85% (active)	1% (inactive)	8% (inactive)	85% (active)
Cc1cc(NCCO)nc2c1ccc1ccccc12	5% (inactive)	9% (inactive)	53.9% (inactive)	3% (inactive)	-2% (inactive)	35.6% (inactive)	3% (inactive)	16% (inactive)	46% (inactive)	-2% (inactive)	23% (inactive)	16.6% (inactive)	-3% (inactive)	16% (inactive)	19% (inactive)	2% (inactive)	28% (inactive)	61.2% (inactive)
O=C1CSC(c2ccccc2O)N1c1ccc(-n2c(-c3ccccc3)nc3ccccc3c2=O)cc1 (configuration not stated)	2% (inactive)	78% (active)	67.3% (inactive)	-1% (inactive)	39% (inactive)	64.4% (inactive)	5% (inactive)	50% (inactive)	72.5% (active)	29% (inactive)	79% (active)	78.5% (active)	-13% (inactive)	56% (inactive)	74.8% (active)	0% (inactive)	81% (active)	75.5% (active)
Cc1cc(-c2ccc(O)c(C)c2)ccc1O	13% (inactive)	94% (active)	83% (active)	-15% (inactive)	74% (active)	57.4% (inactive)	0% (inactive)	78% (active)	74.6% (active)	5% (inactive)	60% (inactive)	51.8% (inactive)	23% (inactive)	98% (active)	72.5% (active)	8% (inactive)	91% (active)	71.5% (active)
Cc1cccc2c(Nc3ccc(NS(C)(=O)=O)cc3)c3ccccc3nc12	55% (inactive)	94% (active)	96.5% (active)	-1% (inactive)	41% (inactive)	47.3% (inactive)	1% (inactive)	17% (inactive)	28.6% (inactive)	-7% (inactive)	19% (inactive)	-12.7% (inactive)	-2% (inactive)	2% (inactive)	24.6% (inactive)	-2% (inactive)	31% (inactive)	39.3% (inactive)
CN(C)C(C)(C)CCNc1c2ccccc2nc2cccc([N+](=O)[O-])c12	96% (active)	97% (active)	96% (active)	98% (active)	100% (active)	94.6% (active)	98% (active)	99% (active)	96.7% (active)	98% (active)	99% (active)	94.5% (active)	96% (active)	99% (active)	97.2% (active)	98% (active)	100% (active)	98% (active)
Clc1nc(Cl)c(Cc2ccccc2)c(Cl)n1	43% (inactive)	97% (active)	91% (active)	50% (inactive)	99% (active)	93.4% (active)	38% (inactive)	100% (active)	90.7% (active)	34% (inactive)	94% (active)	89.2% (active)	49% (inactive)	99% (active)	87.2% (active)	78% (active)	97% (active)	88.5% (active)
O=C1CCC(C(c2ccccc2)(c2ccccc2)c2ccccc2)CC1=O (configuration not stated)	0% (inactive)	99% (active)	-11.1% (inactive)	-1% (inactive)	98% (active)	16.9% (inactive)	0% (inactive)	99% (active)	-5.2% (inactive)	-14% (inactive)	99% (active)	22.5% (inactive)	-3% (inactive)	99% (active)	0.85% (inactive)	-1% (inactive)	99% (active)	-10.2% (inactive)
COC(=O)CC1SC(=S)N(Cc2ccc(Cl)cc2)C1=O (configuration not stated)	-6% (inactive)	80% (active)	98.1% (active)	-8% (inactive)	61% (inactive)	92.5% (active)	2% (inactive)	93% (active)	98.5% (active)	-59% (inactive)	28% (inactive)	55.6% (inactive)	-15% (inactive)	81% (active)	87.5% (active)	-25% (inactive)	88% (active)	98% (active)
Cc1occc1C(=S)Nc1ccc(Cl)c(C(=O)OCC(F)(F)F)c1	23% (inactive)	92% (active)	92.2% (active)	21% (inactive)	93% (active)	92.8% (active)	26% (inactive)	96% (active)	90.8% (active)	21% (inactive)	97% (active)	88.5% (active)	29% (inactive)	99% (active)	91.2% (active)	27% (inactive)	96% (active)	86.8% (active)
O=C(CCl)N1CCN(C(c2ccccc2)c2ccccc2)CC1	6% (inactive)	96% (active)	95% (active)	12% (inactive)	95% (active)	85.8% (active)	9% (inactive)	97% (active)	97.8% (active)	12% (inactive)	91% (active)	81.2% (active)	13% (inactive)	97% (active)	95.5% (active)	15% (inactive)	97% (active)	97.5% (active)
CCOC(=O)CN1CCC(C(=O)CC2(O)C3(Cl)C4(Cl)C5(Cl)C(Cl)(Cl)C6(Cl)C4(Cl)C2(Cl)C6(Cl)C53Cl)CC1 (configuration not stated)	30% (inactive)	98% (active)	98.8% (active)	2% (inactive)	99% (active)	99.2% (active)	51% (inactive)	99% (active)	50.5% (inactive)	58% (inactive)	98% (active)	98.5% (active)	20% (inactive)	98% (active)	99.1% (active)	62% (inactive)	99% (active)	98.8% (active)
CC1(C)C[C@H]2C=C(C=O)[C@]34C[C@]3(C(=O)OC4O)[C@H]2C1 (some centres not stated)	94% (active)	99% (active)	92.5% (active)	98% (active)	100% (active)	93.6% (active)	98% (active)	100% (active)	93.2% (active)	84% (active)	99% (active)	92.3% (active)	97% (active)	100% (active)	92.3% (active)	96% (active)	97% (active)	90.7% (active)
CC1(C(=O)O)CCC2(C)CCC3(C)C(=CC(=O)C4C5(C)CCC(O)C(C)(C)C5CCC43C)C2C1 (configuration not stated)	12% (inactive)	61% (inactive)	52.4% (inactive)	23% (inactive)	78% (active)	64.8% (inactive)	10% (inactive)	74% (active)	65% (inactive)	30% (inactive)	84% (active)	75.7% (active)	29% (inactive)	78% (active)	60.5% (inactive)	18% (inactive)	80% (active)	71.3% (active)
CCCCCCCCN(CCCCCCCC)C(=O)C(C)O (configuration not stated)	14% (inactive)	98% (active)	98.7% (active)	-2% (inactive)	98% (active)	89.2% (active)	20% (inactive)	99% (active)	97.7% (active)	9% (inactive)	97% (active)	81.7% (active)	6% (inactive)	99% (active)	97.5% (active)	27% (inactive)	98% (active)	94% (active)
CCc1cccc(CC)c1NC(=O)C(C#N)C1=C(Cl)C(=O)c2ccccc2C1=O (configuration not stated)	63% (inactive)	97% (active)	89.8% (active)	92% (active)	98% (active)	93.5% (active)	73% (active)	99% (active)	90% (active)	36% (inactive)	99% (active)	91.3% (active)	67% (inactive)	99% (active)	92.1% (active)	75% (active)	96% (active)	90.5% (active)
CC(C)CC(CC(C)C)NCC(C)OC(=O)C(c1ccccc1)c1ccccc1 (configuration not stated)	-1% (inactive)	94% (active)	29.2% (inactive)	-8% (inactive)	78% (active)	50.3% (inactive)	-3% (inactive)	97% (active)	84.8% (active)	-3% (inactive)	73% (active)	20.9% (inactive)	-9% (inactive)	93% (active)	68.2% (inactive)	18% (inactive)	96% (active)	95.2% (active)
CC1(C)OC(=O)C(=NNc2ccccc2[N+](=O)[O-])C(=O)O1	5% (inactive)	4% (inactive)	-6.9% (inactive)	2% (inactive)	19% (inactive)	5.75% (inactive)	2% (inactive)	16% (inactive)	1.25% (inactive)	-2% (inactive)	12% (inactive)	29.4% (inactive)	3% (inactive)	21% (inactive)	21.5% (inactive)	2% (inactive)	7% (inactive)	18.1% (inactive)
